This passage reports binding signal results from publication PMC7862700, “An all-to-all approach to the identification of sequence-specific readers for epigenetic DNA modifications on cytosine”.

The first test addresses T1, SPDEF (Homo sapiens, UniProt O95238 1-335).
T1 sequence: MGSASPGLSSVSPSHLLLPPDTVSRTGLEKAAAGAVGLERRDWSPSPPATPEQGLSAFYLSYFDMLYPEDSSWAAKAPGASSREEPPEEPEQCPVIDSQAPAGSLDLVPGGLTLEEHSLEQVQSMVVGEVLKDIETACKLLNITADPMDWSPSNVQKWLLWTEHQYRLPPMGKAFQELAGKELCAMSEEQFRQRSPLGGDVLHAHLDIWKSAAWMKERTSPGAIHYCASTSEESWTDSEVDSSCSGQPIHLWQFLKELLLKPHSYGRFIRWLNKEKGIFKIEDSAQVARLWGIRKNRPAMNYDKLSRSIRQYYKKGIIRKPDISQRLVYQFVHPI
As to the kind of experiment: DAPPL (digital affinity profiling via proximity ligation, sequencing); 10 mM Tris-HCl pH 7.5, 50 mM NaCl, 1 mM DTT, 4% glycerol, room temperature, 30 min; GST-TFs on glutathione beads, 16-mer random dsDNA library, 0.1% formaldehyde crosslink after washing; high values mean tight binding. The conditions noted are these: protein: recombinant; tags: N-terminal GST; dsDNA, one strand shown. A digest of the protocol:
(§1)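 Sequencing on an Illumina NextSeq500 followed washing, crosslinking with 0.1% formaldehyde, proximity ligation (BsaI/T4 ligase, 1 h, 37 °C) and PCR amplification of pools that had been incubated for 30 min at room temperature with 200 nmole of a random double-stranded 16-mer DNA library in Tris/NaCl/DTT/glycerol buffer. Each pool held DNA-barcoded human transcription factors, expressed in yeast as GST fusions and captured on glutathione beads, plus a tag-only sample. Binding signal is a hexamer's read frequency for a factor divided by its frequency in the tag-only sample.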
In the case of ATGATC, the binding signal is 1.27 fold enrichment (6-mer frequency, TF over GST control). Still for that read-out and setting: the figure for ACACTG is 1.05 fold enrichment (6-mer frequency, TF over GST control). Same read-out and setting: the figure for CCTGTG is 1.02 fold enrichment (6-mer frequency, TF over GST control). Same read-out and setting: the same measure for CTGGTC: 1.24 fold enrichment (6-mer frequency, TF over GST control); for TTTATT: 1.2 fold enrichment (6-mer frequency, TF over GST control). As for TACAAA, the binding signal is 1.14 fold enrichment (6-mer frequency, TF over GST control). The same measure, in the same setting: the figure for CCTGCA is 1.37 fold enrichment (6-mer frequency, TF over GST control); for ACTGCC it is 1.46 fold enrichment (6-mer frequency, TF over GST control). Turning to ATAATT, the binding signal was 1.23 fold enrichment (6-mer frequency, TF over GST control). The same measure, in the same setting: the same measure for CCTCGG: 1.04 fold enrichment (6-mer frequency, TF over GST control); for TTAATC: 1.26 fold enrichment (6-mer frequency, TF over GST control); for CTGTTG: 1.12 fold enrichment (6-mer frequency, TF over GST control). As to ACATAC, the binding signal was 1.2 fold enrichment (6-mer frequency, TF over GST control). Consider GTTCCG, for which the binding signal is 2.25 fold enrichment (6-mer frequency, TF over GST control). ATTGCC: the binding signal is 1.18 fold enrichment (6-mer frequency, TF over GST control). Same read-out and setting: the same measure for CGTTCC: 1.5 fold enrichment (6-mer frequency, TF over GST control); for GCTATG: 1.23 fold enrichment (6-mer frequency, TF over GST control); for GGATGT: 3.07 fold enrichment (6-mer frequency, TF over GST control). The same measure, in the same setting: the figure for TGTCTC is 1.33 fold enrichment (6-mer frequency, TF over GST control); for CGCTCC it is 1.22 fold enrichment (6-mer frequency, TF over GST control). On the same count and under the same terms, the figure for GCTGTA is 1.12 fold enrichment (6-mer frequency, TF over GST control); for TGCCTG it is 1.36 fold enrichment (6-mer frequency, TF over GST control); for CCGGCA it is 1.67 fold enrichment (6-mer frequency, TF over GST control). Turning to ACCTTC, the binding signal is 2.02 fold enrichment (6-mer frequency, TF over GST control). Same read-out and setting: the same measure for TGATCC: 1.63 fold enrichment (6-mer frequency, TF over GST control).

As for CCGACG, the binding signal is 1.19 fold enrichment (6-mer frequency, TF over GST control). Still for that read-out and setting: the same measure for TGCCTT: 1.32 fold enrichment (6-mer frequency, TF over GST control); for AGATGA: 1.14 fold enrichment (6-mer frequency, TF over GST control); for ACTTGG: 1.21 fold enrichment (6-mer frequency, TF over GST control). Still for that read-out and setting: the same measure for CCACGA: 1.03 fold enrichment (6-mer frequency, TF over GST control); for ACTCCA: 1.16 fold enrichment (6-mer frequency, TF over GST control); for CAACCC: 1.2 fold enrichment (6-mer frequency, TF over GST control). Regarding TCTACG, the binding signal was 1.33 fold enrichment (6-mer frequency, TF over GST control). Same read-out and setting: the same measure for AATAGG: 1.22 fold enrichment (6-mer frequency, TF over GST control).

With TCCATC, the binding signal was 1.3 fold enrichment (6-mer frequency, TF over GST control).

As for ATTAAC, the binding signal is 1.26 fold enrichment (6-mer frequency, TF over GST control). Still for that read-out and setting: the same measure for CCCACT: 1.27 fold enrichment (6-mer frequency, TF over GST control). Still for that read-out and setting: the figure for ACACAT is 1.31 fold enrichment (6-mer frequency, TF over GST control). On the same count and under the same terms, the same measure for ACGACA: 1.26 fold enrichment (6-mer frequency, TF over GST control).

A further test addresses T2, ETV7 (Homo sapiens, UniProt Q9Y603 1-341).
T2 sequence: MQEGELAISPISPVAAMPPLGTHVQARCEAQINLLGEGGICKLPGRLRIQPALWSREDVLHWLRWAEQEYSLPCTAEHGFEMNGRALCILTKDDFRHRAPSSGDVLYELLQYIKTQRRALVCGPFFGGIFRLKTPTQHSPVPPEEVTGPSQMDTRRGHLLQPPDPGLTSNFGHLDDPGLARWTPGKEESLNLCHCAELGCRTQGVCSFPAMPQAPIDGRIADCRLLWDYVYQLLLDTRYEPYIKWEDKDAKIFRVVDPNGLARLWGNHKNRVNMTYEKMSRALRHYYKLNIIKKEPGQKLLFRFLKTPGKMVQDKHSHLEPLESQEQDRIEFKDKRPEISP
Described as above. The conditions noted are these: protein: recombinant; tags: N-terminal GST; dsDNA, one strand shown. An outline of the steps:
as §1
Turning to ATGATC, the binding signal was 1.22 fold enrichment (6-mer frequency, TF over GST control). Consider ACACTG, for which the binding signal is 1.03 fold enrichment (6-mer frequency, TF over GST control).

For CCTGTG, the binding signal was 1.07 fold enrichment (6-mer frequency, TF over GST control).

As for CTGGTC, the binding signal is 1.15 fold enrichment (6-mer frequency, TF over GST control).

As to TTTATT, the binding signal is 1.31 fold enrichment (6-mer frequency, TF over GST control). Same read-out and setting: the figure for TACAAA is 1.11 fold enrichment (6-mer frequency, TF over GST control); for CCTGCA it is 1.24 fold enrichment (6-mer frequency, TF over GST control). Still for that read-out and setting: the figure for ACTGCC is 1.34 fold enrichment (6-mer frequency, TF over GST control). Still for that read-out and setting: the figure for ATAATT is 1.31 fold enrichment (6-mer frequency, TF over GST control); for CCTCGG it is 1.11 fold enrichment (6-mer frequency, TF over GST control).

With TTAATC, the binding signal is 1.1 fold enrichment (6-mer frequency, TF over GST control). In the case of CTGTTG, the binding signal was 1.05 fold enrichment (6-mer frequency, TF over GST control). On the same count and under the same terms, the figure for ACATAC is 1.12 fold enrichment (6-mer frequency, TF over GST control); for GTTCCG it is 1.67 fold enrichment (6-mer frequency, TF over GST control). Same read-out and setting: the figure for ATTGCC is 1.22 fold enrichment (6-mer frequency, TF over GST control); for CGTTCC it is 1.3 fold enrichment (6-mer frequency, TF over GST control). The same measure, in the same setting: the figure for GCTATG is 1.3 fold enrichment (6-mer frequency, TF over GST control). For the sequence GGATGT, the binding signal was 1.45 fold enrichment (6-mer frequency, TF over GST control). In the case of TGTCTC, the binding signal was 1.16 fold enrichment (6-mer frequency, TF over GST control).
